Test results: the supplement of paper PMC6555819

Assays:
Assay in all cases: PBM binding z-score (relative to random genomic background probes); higher = stronger binding; sequences stand for … in GC…GCGATTGACAGCGTAGAATGAAGG
[1] = system: FXR:RXRa (NR concentration 270 nM, RXRa partner concentration 90 nM)
In short: (§1)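 Random background probes are the reference for binding z-scores. These scores derive from regression-normalized fluorescence on custom Agilent 4×180K protein-binding microarrays incubated 1 h with ligand-free nuclear receptor dimers. Binding was detected with antibodies against each partner (one per run).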

[2] = system: LXRa:RXRa (NR concentration 270 nM, RXRa partner concentration 90 nM)
In short: as §1

[3] = system: LXRa homodimer (NR concentration 270 nM)
In short: as §1

[4] = system: LXRb:RXRa (NR concentration 270 nM, RXRa partner concentration 90 nM)
In short: as §1

[5] = system: LXRb homodimer (NR concentration 270 nM)
In short: as §1

[6] = system: PPARa:RXRa (NR concentration 270 nM, RXRa partner concentration 90 nM)
In short: as §1

[7] = system: PPARg:RXRa (NR concentration 180 nM, RXRa partner concentration 90 nM)
In short: as §1

[8] = system: PPARg:RXRa 270nM:90nM, anti-RXR (NR concentration 270 nM, RXRa partner concentration 90 nM)
In short: as §1

[9] = system: PPARg:RXRa 30nM:10nM, anti-RXR (NR concentration 30 nM, RXRa partner concentration 10 nM)
In short: as §1

[10] = system: PPARg:RXRa 90nM:30nM, anti-RXR (NR concentration 90 nM, RXRa partner concentration 30 nM)
In short: as §1

[11] = system: PPARg:RXRa DBDmut IVT, anti-RXR (DBD mutation: RXRa K156A/R161A, NR concentration 270 nM, RXRa partner concentration 90 nM)
In short: as §1

[12] = system: PPARg:RXRa IVT, anti-PPARg (NR concentration 270 nM, RXRa partner concentration 90 nM)
In short: as §1

[13] = system: PPARg DBDmut IVT, anti-PPARg (DBD mutation: PPARg1 K132A/R137A, NR concentration 270 nM)
In short: as §1

[14] = system: PPARg homodimer (NR concentration 180 nM)
In short: as §1

[15] = system: PXR:RXRa (NR concentration 270 nM, RXRa partner concentration 90 nM)
In short: as §1

[16] = system: PXR homodimer (NR concentration 270 nM)
In short: as §1

[17] = system: RARa:RXR (NR concentration 270 nM, RXRa partner concentration 90 nM)
In short: as §1

[18] = system: RARa homodimer (NR concentration 270 nM)
In short: as §1

[19] = system: RARb:RXRa (NR concentration 270 nM, RXRa partner concentration 90 nM)
In short: as §1

| Sequence | PBM binding z-score [1] | PBM binding z-score [2] | PBM binding z-score [3] | PBM binding z-score [4] | PBM binding z-score [5] | PBM binding z-score [6] | PBM binding z-score [7] | PBM binding z-score [8] | PBM binding z-score [9] | PBM binding z-score [10] | PBM binding z-score [11] | PBM binding z-score [12] | PBM binding z-score [13] | PBM binding z-score [14] | PBM binding z-score [15] | PBM binding z-score [16] | PBM binding z-score [17] | PBM binding z-score [18] | PBM binding z-score [19] |
| --- | --- | --- | --- | --- | --- | --- | --- | --- | --- | --- | --- | --- | --- | --- | --- | --- | --- | --- | --- |
| CGAACTAGGTCAAAGGACTGTGAAAGGCGACGTA | 3.86 | 2.36 | -0.238 | 1.58 | -0.452 | 4.89 | 9.38 | 7.84 | 7.28 | 8.69 | 8.23 | 8 | 0.977 | 1.41 | 0.827 | -0.596 | 1.86 | -0.095 | 3.58 |
| ATATGTAGGTTAGTGTCATTCAGAAAGTAGGGAA | 1 | 1.03 | 0.483 | 1.41 | 0.974 | 3.21 | 4.15 | 3.57 | 1.5 | 2.8 | 6.62 | 6.21 | 2.47 | 1.86 | 1.09 | 0.763 | 1.32 | 2.19 | 1.4 |
| CGAACTCGGTCAAAGGACAGTGAAAGGCGACGTA | 0.719 | 0.857 | -0.21 | -0.0802 | -0.824 | 2.68 | 5.06 | 5.39 | 3.97 | 5.3 | 2.71 | 3.18 | -0.87 | 0.102 | -0.0185 | -0.567 | 0.43 | -0.278 | 2.56 |
| CGAACTATGTCAAAGGACAGTGAAAGGCGACGTA | 0.0509 | 0.00479 | -0.268 | -0.115 | -0.346 | 2.68 | 5.1 | 5.42 | 4.42 | 5.74 | 3.02 | 3.26 | 0.207 | 0.527 | -0.558 | -0.587 | -0.379 | -0.181 | 1.45 |
| ATATGTAGGTTAGGGTCATTCGGAAAGTAGGGAA | 5.03 | 4.43 | 1.22 | 4.4 | 1.67 | 5.83 | 7.56 | 6.42 | 4.48 | 6.36 | 6.55 | 6.85 | 4.65 | 3.85 | 4.53 | 1.88 | 4.88 | 2.27 | 3.43 |
| CGAACTAGGTCACCAGCACAGTGAAGAGGTTGGA | 4.03 | 2.42 | 0.171 | 1.53 | -0.224 | 5.12 | 8.39 | 7.01 | 4.62 | 6.53 | 8.34 | 8.76 | 0.181 | 1.79 | 1.41 | 0.0792 | 2.39 | 0.262 | 4.11 |
| ATATGTAGGTTAGCGTCATTCAGAAAGTAGGGAA | 0.121 | 0.529 | -0.273 | 0.174 | 0.215 | 2.81 | 4.14 | 3.23 | 1.36 | 2.32 | 6.57 | 6.84 | 1.38 | 0.87 | -0.0758 | 0.0634 | -0.121 | 0.244 | 0.594 |
| CGAACTAGGTCACCAAGACAGTGAAGAGGTTGGA | 3.75 | 1.93 | -0.0683 | 1.32 | -0.272 | 5.11 | 8.16 | 6.46 | 4.53 | 6.57 | 7.83 | 8.54 | 0.905 | 1.16 | 1.14 | -0.2 | 1.99 | 0.703 | 4.07 |
| CGAACTAGGTCAAAGGACCGTGAAAGGCGACGTA | 3.56 | 2.39 | 0.0544 | 1.48 | -0.478 | 4.99 | 8.12 | 6.9 | 5.98 | 7.29 | 7.75 | 8.21 | 0.0403 | 0.811 | 0.907 | -0.51 | 1.44 | -0.512 | 3.69 |
| CGAACTAGGTCACCAGGACAGAGAAGAGGTTGGA | 4.19 | 2.59 | 0.117 | 1.71 | -0.205 | 5.15 | 8.52 | 7.02 | 4.71 | 6.65 | 8.29 | 8.26 | 0.828 | 2.46 | 1.55 | 0.0837 | 2.56 | 0.391 | 4.22 |
| ATATGTAGGTTAGGGTGATTCAGAAAGTAGGGAA | 1.37 | 1.32 | 0.569 | 1.83 | 1.47 | 3.62 | 5.4 | 4.45 | 2.06 | 3.62 | 6.7 | 6.39 | 1.41 | 2.93 | 1.04 | 1.31 | 1.3 | 1.25 | 1.38 |
| CGAACTAGGTCACGAGGACAGTGAAGAGGTTGGA | 4.56 | 2.89 | 0.291 | 1.98 | -0.399 | 5.33 | 8.72 | 7.24 | 5.15 | 6.84 | 8.67 | 8.88 | 1.07 | 2.21 | 1.87 | 0.184 | 3.07 | 0.4 | 4.39 |
| CGGACTAGGTCAAAGGACAGTGAAAGGCGACGTA | 3.87 | 2.49 | -0.041 | 1.67 | -0.542 | 4.93 | 10.2 | 8.4 | 8.49 | 9.55 | 7.7 | 7.9 | 0.294 | 1.67 | 1.11 | -0.218 | 2.41 | 0.208 | 3.69 |
| CGAACTAGGGCAAAGGACAGTGAAAGGCGACGTA | -0.161 | -0.272 | -0.336 | -0.481 | -1.45 | 3.45 | 9.04 | 7.51 | 8.13 | 8.74 | 7.08 | 6.68 | 0.104 | 0.584 | -0.478 | -0.625 | -0.393 | -0.727 | 2 |
| ATATGTAGGTTAGGGTCGTTCAGAAAGTAGGGAA | 2.59 | 2.54 | 0.724 | 3.09 | 1.65 | 4.31 | 5.88 | 4.99 | 2.44 | 4.12 | 6.06 | 6.47 | 2.98 | 2.38 | 2.11 | 1.67 | 2.37 | 1.51 | 1.92 |
